Laboratory results taken from ChEMBL document CHEMBL4296182, “CO-ADD screening of NIH NCI Diversity Set V”.
For part of these data: Potency and affinity values are given separately.

Key:
Staphylococcus aureus = assay: Antibacterial activity against Staphylococcus aureus MRSA ATCC 43300 (CO-ADD:GP_020); MIC in CAMBH media using NBS plates, by Resazurin F(560/590); format: functional; details: Concentration 20 uM, ASSAY_TEST Inhibition of Bacterial Growth, detection method Resazurin, Fluorescence (ex560/em590), MEDIA CAMHB, plate type 384well, CORNING #3640, time 18 hr
Acinetobacter baumannii = assay: Antibacterial activity against Acinetobacter baumannii ATCC 19606 (CO-ADD:GN_034); MIC in CAMBH media using NBS plates, by Resazurin F(560/590); format: functional; details: Concentration 20 uM, ASSAY_TEST Inhibition of Bacterial Growth, detection method Resazurin, Fluorescence (ex560/em590), MEDIA CAMHB, plate type 384well, CORNING #3640, time 18 hr
Escherichia coli = assay: Antibacterial activity against Escherichia coli ATCC 25922 (CO-ADD:GN_001); MIC in CAMBH media using NBS plates, by Resazurin F(560/590); format: functional; details: Concentration 20 uM, ASSAY_TEST Inhibition of Bacterial Growth, detection method Resazurin, Fluorescence (ex560/em590), MEDIA CAMHB, plate type 384well, CORNING #3640, time 18 hr
Klebsiella pneumoniae = details: Concentration 20 uM; ASSAY_TEST Inhibition of Bacterial Growth; detection method Absorption (OD600); MEDIA CAMHB; plate type 384well; NBS; CORNING #3640; time 18 hr
Candida albicans = details: 20 µM
Cryptococcus neoformans = details: Concentration 20 uM; ASSAY_TEST Inhibition of Fungal Growth; detection method Resazurin; Absorption (OD600-OD570); plate type 384well; NBS; CORNING #3640

Compound	Inhibition (Staphylococcus aureus)	Inhibition (Acinetobacter baumannii)	Inhibition (Escherichia coli)	Inhibition (Klebsiella pneumoniae)	Inhibition (Candida albicans)	Inhibition (Cryptococcus neoformans)
c1coc(CNc2[nH]cnc3nncc2-3)c1	12.65%	-12.11%	11.54%	7.55%	0.96%	-6.46%
Nc1ccn(C2OC(CCl)C(O)C2O)c(=O)n1 (stereo not given)	16.82%	-8.52%	10.09%	13.7%	0.99%	-4.88%
CCOc1ccc(/C=C2\NC(=S)NC2=O)cc1	4.57%	-5.71%	-3.24%	22.87%	0.92%	-6.77%
C=C(C)C(=O)Nc1ccc(NC(C)C)cc1	12%	5.36%	6.32%	8.48%	4.24%	-6.96%
COc1ccccc1N1C(=O)CC(Sc2ccccc2N)C1=O (stereo not given)	13.62%	1.84%	10.06%	1.73%	0.29%	-6.31%
Cc1cccnc1NC(=O)c1csnn1	5.73%	-12.69%	4.7%	9.01%	-1.09%	-4.1%
Cc1cc(NC(=O)Nc2cc(F)ccc2F)no1	-1.77%	-0.21%	10.41%	7.53%	2.67%	-5.29%
CC(C)(NC(=O)c1cc(Cl)c2ccccc2c1O)C(=O)O	9.7%	5.56%	13.46%	19.28%	5.1%	0.69%
CC1(C)SC(C)(C)N(C=O)C1C(=O)O (stereo not given)	-0.19%	-4.51%	4.94%	4.48%	1.14%	-3.91%
c1ccc(-n2nnnc2-c2cccc3ccccc23)cc1	11.74%	8.55%	-5.59%	3.86%	8.07%	-9.54%
Cc1nnsc1C(=O)NCc1c(F)cccc1Cl	-1.87%	-1.01%	-7.07%	6.44%	-0.57%	-9.18%
COc1cccc2nc3cc(C)c(C)cc3nc12	20.84%	3.71%	12.65%	1.37%	1.48%	-8.3%
O=C(Nc1ccc(NC(=O)c2ccncc2)cc1)c1ccncc1	23.04%	-1.2%	8.24%	15.75%	1.6%	-0.9%
Nc1ccc(OC(=O)Nc2ccc(O)cc2)cc1	-11.3%	1%	-11.72%	2.2%	-2.4%	12.42%
CCn1c2ccccc2c2c3ncc4cccn4c3ccc21	-13.6%	-8.64%	1.37%	9.08%	32.4%	-7.68%
CCNc1nn2ccccc2c1/C=C(/C#N)C(=O)OCC	10.32%	-16.65%	7.73%	11.76%	8.75%	-8.42%
CCn1c2ccccc2c2cc(NC(=O)Nc3ccc([N+](=O)[O-])cc3C)ccc21	15.43%	8.35%	6.19%	0.72%	18.4%	0.49%
COc1c(NC=O)c2c(c([N+](=O)[O-])c1OC)C(=O)OC2	1.34%	7.55%	3.05%	24.74%	5.38%	2.82%
COc1cc(OC)c2c(=O)cc(-c3cccnc3)oc2c1	13.2%	11.57%	-0.96%	9.22%	2.37%	-8.93%
COC(=O)Cc1[nH]c(S)nc1C(=O)OC	-11.54%	1.23%	-12.23%	0.59%	1.43%	19.86%
